# Out of some 120,000 compounds screened, about 5,300 (4.4%) were called active. Not shown: some 22% with an inconclusive outcome. This is one part of a sample in which actives are shown more often than they occur. Calls come from the whole dose curve; as a rule, active = well fitted inhibition curve with a large enough effect; inconclusive = small, poorly fitted or top-dose-only effect; inactive = no such curve, though single readings can be large or run the other way.
# Assay: qHTS Primary assay for Inhibitors of Plasmodium falciparum Dd2 growth in vitro; note: nearly all actives have a fitted effect of over 65% in size;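 for activity, negative = inhibition: plate controls were DMSO vehicle for no effect and reference drug for full effect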
# Settings: P. falciparum Dd2 growth, SYBR Green, 72 h; series mostly up to 28.9 µM; activity, negative = inhibition: at the top concentration
# Excerpt: Malaria, a parasitic disease spread to humans through the bite of a Plasmodium infected Anopheles mosquito, continues to be a global health burden affecting millions of people, with an estimated 228 million cases and 405,000 deaths in 2018. Concerns about safety and limitations of current antimalarial treatments strongly emphasize the need to develop new therapeutic options. The scarce number of chemotypes and validated drug targets with efficacy against the liver stage, have hindered development of new antimalarials. To address this, a chemoprophylactic drug discovery effort was conducted through a combined phenotypic high-throughput asexual blood stage and liver stage screen, providing a robust foundation to identify liver-stage active lead chemotypes. Compounds were initially screened against Plasmodium falciparum Dd2 strain parasites using a in vitro SYBRGreen-1 based 72 hr proliferation assay to identify novel chemotypes to advance to liver stage assays. NIH/NCATS Early Translation Branch Assay Submitter (PI): Anton Simeonov Ph.D.
# Malaria-vivax Assay Protocol: PROTOCOL TABLE (as described by Inglese et al., 2007) SEQUENCE No. (e.g., 1, 2, 3, etc.); […] (e.g., Cells, Incubation, Reagent, etc.); VALUE; DESCRIPTION SEQUENCE, Parameter, Description 1; Reagent; 3 uL complete malaria growth medium, 1536 TC treated Black clear bottom plate 2; Controls; 23 nL positive control artesunate (300 nM final) to column 1; Neutral control DMSO to columns 2-4 3; Compound; 23 nL of compounds in dose response concentration (29 uM to 0.5 nM final) 4; Reagent; 5 uL malaria infected red blood cells (2.5% hematocrit final, 0.3% parasitemia 5; Time; 72 hours at 37C (5% O2, 5% CO2, 90% N2; 95% Rh) 6; Reagent; 2 uL lysis buffer/SYBRGreen-1, 25 sec shake immediately following dispense 7; Time; ~16 hours at 37C (5% O2, 5% CO2, 90% N2; 95% Rh) 8; Detector; EnVision (PerkinElmer) bottom read at 485/14nm excitation and 535/25 nm emission NOTES (numbers refer to sequence above): 1; Complete Malaria Growth Media: 1X RPMI-1640 w/L-glutamine, 5.5g/L Albumax II, 367 uM Hypoxanthine, 25 mM HEPES, 0.25% Sodium Bicarbonate, 35 uM Gentamicin sulfate 2; Controls were added using the Kalypsis Pintool (Wako USA) equipped with 1536 pinhead 3; Compounds were added in a 7-point, titration with a high final concentration of 29 uM by Pintool from seven inter-plate titrations of library plates and two DMSO control plates at the beginning and end (see Yasgar et al., 2008). 4; Red blood cells infected with Plasmodium falciparum Dd2 parasites were used. 6; Lysis buffer: 20 mM Tris-HCl, 10 mM EDTA, 0.16% Saponin, 1.6% Triton-X, 10X SYBR Green. REFERENCE: Inglese J, Shamu CE, Guy RK. 2007. Reporting data from high-throughput screening of small-molecule libraries. Nat Chem Biol. doi:10.1038/nchembio0807-438 Yasgar A, Shinn P, Jadhav A, Auld D, Michael S, Zheng W, Austin CP, Inglese J, Simeonov A. 2008. Compound Management for Quantitative High-Throughput Screening. J Lab Autom 13:79-89. doi:10.1016/j.jala.2007.12.004
# Potency is the fitted concentration of half-maximal effect.
SMILES,"activity, negative = inhibition",Potency,outcome
CCOc1ccccc1NC(=O)Cn1c(=O)n(Cc2ccccc2)c(=O)c2c(C)c(C(=O)N(C)C)sc21,,3.16 µM (active),
COC(=O)c1cccc(NC(=O)N2CCC3(CCC(=O)N(Cc4ccccc4)CC3)CC2)c1,-19.1% (inactive),,
Cc1noc(CC2CCOC3(CCN(C(=O)c4ccc(C#N)cc4)CC3)C2)n1 (centres undefined),,,inactive
COc1ccc(-c2nc(C(C)C)nc3c2CN(C(=O)c2ccccc2F)CC3)cc1,-24.9% (inactive),,
CCOc1ccc(C(=O)N2CCCN(C(=O)C3CC3)c3ccccc32)cc1,,,inactive; activator; fitted 1.7783 uM
COc1cccc(S(=O)(=O)N2CCCN(C(=O)C3CC3)c3ccccc32)c1,-17.6% (inactive),,
CC(=O)N(C1CC1)C1CCOC2(CCN(C(=O)CCc3ccccc3)CC2)C1 (centres undefined),31.1% (inactive),,
COCc1cn([C@H]2CO[C@H]3[C@@H]2OC[C@H]3OC(=O)Nc2cccc(C#N)c2)nn1,,,inactive [at 44.1 µM]
Cc1ccc(-n2cnc3cc(C(=O)NCCC4=CCCCC4)ccc32)cc1Cl,-1.01% (inactive),,
O=C(N1CCCCCC1CN1CCOCC1)C1(c2ccccc2)CC1 (centres undefined),,10 µM (active),
CCn1ncc(N2CCCC(CC(=O)NCc3ccc(OC)cc3)C2)cc1=O (centres undefined),-13.4% (inactive),,
Cc1cccc(-n2ccnc2SCC(=O)Nc2cc(C(F)(F)F)ccc2Cl)c1,,3.55 µM (active),
COc1ccc(NC(=O)Cn2cc(C(=O)c3ccncc3)c(=O)c3cc(C)ccc32)cc1Cl,-12.7% (inactive),,
CCc1cc(=O)n(CC(=O)Nc2ccccc2F)c(-c2cccc(F)c2)n1,-32.6% (inactive),,
CC[C@@]1(C(=O)O)C[C@H](C(=O)NCCCO)[C@H](c2ccc(OC)cc2)N1C,-0.459% (inactive),,
CCN1c2cc(C(=O)NCc3ccc(OC)cc3OC)ccc2C(=O)N2CCCCCC21 (centres undefined),,4.47 µM (active),
Clc1ccccc1C1(c2ccnc(NCCn3cccn3)n2)CCNCC1,-4.47% (inactive),,
CC(C)C[C@@H]1N[C@H](C(=O)NCc2ccc(F)cc2)Cc2cn(C)c3cccc1c23,,14.1 µM (active),
COCC(=O)Nc1nc2c(s1)C[C@@H]1[C@](C)(CO)[C@H](O)CC[C@@]1(C)[C@@H]2CC(=O)NCCN1CCOCC1,-13.9% (inactive),,
COc1cccc(CNC(=O)Cn2c(C)cc3nc4n(c(=O)c32)CCCC4)c1,199% (inactive),,

SMILES,"activity, negative = inhibition",Potency,outcome
CCOc1cc(=O)n2c(c1C(=O)Nc1cc(Cl)ccc1F)CCCC2,23.8% (inactive),,
CCOC(=O)c1c(C)[nH]c(C)c1S(=O)(=O)N1CCC(C(=O)Nc2ccc(C)c(Cl)c2)CC1,6.26% (inactive),,
O=C(CCc1ccccc1)Nc1ccc([C@@H](O)[C@H]2COCC(=O)N2Cc2ccccc2F)cc1,,11.2 µM (active),
NS(=O)(=O)c1ccc(NC(=O)COc2ccc(S(=O)(=O)NC3CCCCC3)cc2)cc1,7.37% (inactive),,
O=C(c1cccc(F)c1)N1CCOC[C@H](Oc2ccc(C(F)(F)F)cc2)C1,,,inactive [at 44.1 µM]
COc1cccc(CN2CCc3nc(SCC(=O)Nc4ccccc4)[nH]c(=O)c3C2)c1,30.2% (inactive),,
CC(=O)NCC1Cn2cccc2CN1Cc1ccccc1 (centres undefined),,,inactive
O=C(NCCc1ccc(Cl)cc1)c1ccc2nccn2c1,,,inactive
CC(=O)N1CCc2nc(C3CC3)nc(-c3ccc(Cl)cc3)c2C1,-17.7% [at 44.1 µM] (inactive),,
Fc1ccc(CN2CC[C@H](c3nnc(-c4ccccc4F)o3)C2)cc1,,,inactive [at 44.1 µM]
CCOc1ccc(NC(=O)Cn2cc(C(=O)c3ccc(C)cc3)c(=O)c3cc4c(cc32)OCCO4)cc1,13% (inactive),,
Cc1noc(C)c1C(=O)N1CCCC(CCc2ccc(F)cc2F)C1 (centres undefined),-8.48% (inactive),,
O=C1OC[C@@H]2CCN(Cc3ccccc3)Cc3ccccc3N12,,,inactive [at 44.1 µM]
C=CCCC(CN1CCCC1)Oc1cncc(C(=O)N2CCCC2)n1 (centres undefined),,7.94 µM (active),
O=C(CC1COCCN1)NCCc1nc(-c2ccccn2)no1 (centres undefined),2.23% (inactive),,
CC(=O)NCCC(=O)N1Cc2ccccc2CC2(CCCCN2CC2CCNC2)C1 (centres undefined),11.9% (inactive),,
CN(C)C[C@@H]1CN(Cc2ccccn2)C[C@H]1NC(=O)c1cc(Cl)ccc1F,-5.45% (inactive),,
CCOc1ccc(NC(=O)c2cnn(-c3ccccc3)c2-n2cccc2)cc1,,,inactive
COCCNc1ncccc1-c1noc([C@@H]2CCCN2Cc2ccc3c(c2)OCO3)n1,-24% [at 44.1 µM] (inactive),,
O=C(Nc1ccc2ncnc(N3CCCCC3)c2c1)c1cccc(Cl)c1,-14.6% (inactive),,

SMILES,"activity, negative = inhibition",Potency,outcome
O=C(c1ccco1)N1CCC2(CC1)CC(N(Cc1ccccc1)C1CC1)CCO2 (centres undefined),,4.47 µM (active),
COc1ccc(S(=O)(=O)c2c(Nc3cccc(Cl)c3)sc(C(=O)c3ccccc3)c2N)cc1,,8.91 µM (active),
CCC(=O)N1CCc2c(sc3ncnc(NCc4cccnc4)c23)C1,-11.2% (inactive),,
CCn1ncc(C(=O)N2CC[C@@H]3CN(S(C)(=O)=O)[C@@H]3C2)c1C,16.8% (inactive),,
O=C1CN(Cc2cc3cc4c(cc3[nH]c2=O)OCO4)CCCN1,-6.4% (inactive),,
O=C(Cn1cc(SCc2cccc(Cl)c2)c2ccccc21)N1CCCCC1,-16.6% (inactive),,
O=C1CC2(CCN(C(=O)CCn3ccccc3=O)C2)C(=O)N1 (centres undefined),,,inactive
CCOCCOC1CCN(C(=O)Cc2cccc(OC)c2)CC1,7.79% (inactive),,
CCc1cccc(NC(=O)N2CCC(c3noc(COc4ccc(F)cc4)n3)CC2)c1,-6.5% (inactive),,
CCOc1cccc2cc(-c3cn4c(n3)sc3cc(C)ccc34)c(=O)oc12,,,inactive
O=C(NCc1ccco1)N1CC2CC(C1)[C@H]1CCCC(=O)N1C2 (some centres undefined),-10.7% (inactive),,
CCc1nc2nc(C)cc(Nc3ccc(F)c(Cl)c3)n2n1,,3.55 µM (active),
O=C(Nc1ccc([C@@H](O)[C@H]2COCC(=O)N2CCCc2ccccc2)cc1)C1CC1,-25.8% [at 44.1 µM] (inactive),,
O=C(c1ccccc1F)N1CC(Oc2cccc(-c3nc(-c4ccccc4)no3)c2)C1,36.6% [at 5.79 µM] (inactive),,
CCCN1CCc2nc(N3CCN(C)CC3)ncc2C1,36.4% [at 5.79 µM] (inactive),,
O=C(CN1C(=O)COc2ccc(C(=O)COc3ccc(Cl)cc3F)cc21)NCCc1ccccc1,-23.5% (inactive),,
CC1=C[C@@H](CN(CC2CC2)CC2CC2)[C@H](C(C)C)C[C@H]1Cc1nc2c(C)cccc2[nH]1,,7.08 µM (active),
CCOc1ccc(-c2n[nH]c3c2C(c2ccccc2OC)N(c2ccc(Br)cc2)C3=O)cc1 (centres undefined),,10 µM (active),
CN(C)C(=O)c1nc(-c2cccnc2)c2ccccn12,,,inactive
